Results from PubChem BioAssay (EPA / NIEHS).
“And” between values parts separate entries of the source, which are not always exact repeats. Identical values can stand only once. Results filed as inconclusive are left out. The source made the active and inactive calls. How the source made its calls, unless noted: active means hit-call score of the fitted dose curve at least 0.9, where 1 is the maximum; inactive means score below 0.9.

What was measured:
[1] = read-out: NAD(P)H dehydrogenase [quinone] 1 (NQO1), NQO1 (gene 1728); assay: LTEA_HepaRG_NQO1: Life Technologies and Expression Analysis (LTEA) Assay for NAD(P)H dehydrogenase [quinone] 1 (NQO1) using HepaRG (AID 2283526); conditions: mRNA level, 48 h; actives raise or lower the signal
Procedure, shortened: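 HepaRG, 48 h post-plating → serum-free induction medium → test chemical 48 h (duplicate, 100 uM top, half-log x8, 0.5% DMSO) → RNA isolation → qRT-PCR, ACTB/GAPDH/POLR2A normalization; bidirectional curve fit vs DMSO baseline.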

[2] = read-out: Nuclear factor erythroid 2-related factor 2 (Homo sapiens) (UniProt Q16236); assay: LTEA_HepaRG_NFE2L2: Life Technologies and Expression Analysis (LTEA) Assay for Nuclear factor erythroid 2-related factor 2 (NFE2L2) Transcription Factor using HepaRG (AID 2283527); conditions: mRNA level, 48 h; actives raise or lower the signal;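 further: TaqMan qRT-PCR transcript level normalised to ACTB GAPDH and POLR2A housekeeping genes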
Procedure, shortened: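 Transcript level of NFE2L2 is the read-out, measured by microfluidic TaqMan qRT-PCR and normalized to three housekeeping genes. Human HepaRG cultures received test chemical for 48 h at up to 100 uM in half-log steps. Gain or loss of signal is fitted relative to 0.5% DMSO.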

[3] = read-out: succinate dehydrogenase complex iron sulfur subunit B (SDHB), SDHB (gene 6390); assay: LTEA_HepaRG_SDHB: Life Technologies and Expression Analysis (LTEA) Assay for succinate dehydrogenase complex iron sulfur subunit B (SDHB) using HepaRG (AID 2283528); conditions: mRNA level, 48 h; actives raise or lower the signal
Procedure, shortened: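 Readout is SDHB transcript level by qRT-PCR, normalised to three housekeeping genes and fitted bidirectionally against 0.5% DMSO vehicle. Human HepaRG cells were treated for 48 h at up to 100 uM.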

[4] = read-out: solute carrier (SLCO1B1), SLCO1B1 (gene 10599); assay: LTEA_HepaRG_SLCO1B1: Life Technologies and Expression Analysis (LTEA) Assay for solute carrier (SLCO1B1) using HepaRG (AID 2283530); conditions: mRNA level, 48 h; actives raise or lower the signal
Procedure, shortened: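 Differentiated human HepaRG cells were exposed for 48 h in serum-free induction medium to eight half-log concentrations, top 100 uM, in 0.5% DMSO. SLCO1B1 mRNA was measured by qRT-PCR, normalized to ACTB, GAPDH and POLR2A, and fitted bidirectionally against DMSO.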

[5] = read-out: sulfotransferase 2A1 (SULT2A1), SULT2A1 (gene 6822); assay: LTEA_HepaRG_SULT2A1: Life Technologies and Expression Analysis (LTEA) Assay for sulfotransferase 2A1 (SULT2A1) using HepaRG (AID 2283531); conditions: mRNA level, 48 h; actives raise or lower the signal
Procedure, shortened: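 HepaRG human liver cells, 48 h exposure in serum-free induction medium to 8 half-log concentrations topping at 100 µM (0.5% DMSO), duplicate wells. SULT2A1 mRNA measured by TaqMan qRT-PCR, normalized to ACTB/GAPDH/POLR2A; bidirectional fit against DMSO.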

[6] = read-out: Transforming Growth Factor (TGFA), TGFA (gene 7039); assay: LTEA_HepaRG_TGFA: Life Technologies and Expression Analysis (LTEA) Assay for Transforming Growth Factor (TGFA) using HepaRG (AID 2283532); conditions: mRNA level, 48 h; actives raise or lower the signal
Procedure, shortened: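 HepaRG (human liver line), 48 h exposure, 8 conc. half-log down from 100 uM, 0.5% DMSO vehicle, duplicates; serum-free induction medium. TGFA mRNA by TaqMan qRT-PCR, ACTB/GAPDH/POLR2A normalization; gain/loss fit vs DMSO.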

[7] = read-out: Transforming Growth Factor (TGFB1), TGFB1 (gene 7040); assay: LTEA_HepaRG_TGFB1: Life Technologies and Expression Analysis (LTEA) Assay for Transforming Growth Factor (TGFB1) Transporter using HepaRG (AID 2283533); conditions: mRNA level, 48 h; actives raise or lower the signal
Procedure, shortened: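 Differentiated HepaRG cells exposed 48 hr in serum-free induction medium to eight half-log concentrations up to 100 uM (0.5% DMSO), duplicate; TGFB1 mRNA by TaqMan qRT-PCR normalised to ACTB, GAPDH, POLR2A; bidirectional fit against DMSO.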

TIMP1, TIMP1 (gene 7076) = assay: LTEA_HepaRG_TIMP1: Life Technologies and Expression Analysis (LTEA) Assay for TIMP1 using HepaRG (AID 2283534); conditions: mRNA level, 48 h; actives raise or lower the signal;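 further: TaqMan qRT-PCR signal normalized to ACTB GAPDH and POLR2A housekeeping genes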
Procedure, shortened: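 Differentiated HepaRG cells exposed 48 h in serum-free induction medium, duplicates, eight half-log concentrations from 100 uM in 0.5% DMSO. TIMP1 mRNA by qRT-PCR normalized to ACTB, GAPDH, POLR2A; bidirectional fitting against DMSO.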

[8] = read-out: Tumor necrosis factor receptor 1 (TNFRSF1A), TNFRSF1A (gene 7132); assay: LTEA_HepaRG_TNFRSF1A: Life Technologies and Expression Analysis (LTEA) Assay for Tumor necrosis factor receptor 1 (TNFRSF1A) using HepaRG (AID 2283535); conditions: mRNA level, 48 h; actives raise or lower the signal
Procedure, shortened: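 Differentiated HepaRG cells in serum-free induction medium, exposed 48 h in duplicate to 8 half-log concentrations up to 100 uM in 0.5% DMSO. TNFRSF1A mRNA by Fluidigm TaqMan qRT-PCR, normalized to ACTB, GAPDH, POLR2A; bidirectional fit.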

[9] = read-out: Thyroid Hormone Responsive (THRSP), THRSP (gene 7069); assay: LTEA_HepaRG_THRSP: Life Technologies and Expression Analysis (LTEA) Assay for Thyroid Hormone Responsive (THRSP) using HepaRG (AID 2283536); conditions: mRNA level, 48 h; actives raise or lower the signal
Procedure, shortened: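 mRNA induction or loss relative to 0.5% DMSO vehicle was fitted bidirectionally across an eight-point curve whose highest exposure was 100 uM. Human HepaRG liver cells received chemicals in duplicate over 48 h before RNA extraction.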

[10] = read-out: Cellular tumor antigen p53 (Homo sapiens) (UniProt P04637); assay: LTEA_HepaRG_TP53: Life Technologies and Expression Analysis (LTEA) Assay for Tumor Protein P53 (TP53) using HepaRG (AID 2283537); conditions: mRNA level, 48 h; actives raise or lower the signal
Procedure, shortened: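 Read-out is TP53 transcript level by microfluidic qRT-PCR, normalised to three housekeeping genes and fitted bidirectionally against DMSO. Human HepaRG cells received compounds for 48 h, highest concentration 100 uM.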

[11] = read-out: UDP glucuronosyltransferase (UGT1A1), UGT1A1 (gene 54658); assay: LTEA_HepaRG_UGT1A1: Life Technologies and Expression Analysis (LTEA) Assay for UDP glucuronosyltransferase (UGT1A1) using HepaRG (AID 2283538); conditions: mRNA level, 48 h; actives raise or lower the signal
Procedure, shortened: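 Readout is UGT1A1 transcript level by qRT-PCR, normalized to three housekeeping genes, after 48 h chemical treatment of HepaRG cells. Concentrations ran from 100 uM down in half-log steps with 0.5% DMSO, and gain or loss relative to DMSO was fitted.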

[12] = read-out: UDP glucuronosyltransferase (UGT1A6), UGT1A6 (gene 54578); assay: LTEA_HepaRG_UGT1A6: Life Technologies and Expression Analysis (LTEA) Assay for UDP glucuronosyltransferase (UGT1A6) using HepaRG (AID 2283539); conditions: mRNA level, 48 h; actives raise or lower the signal
Procedure, shortened: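 Differentiated HepaRG cells, ~100,000/well, were exposed for 48 h in serum-free induction medium with 0.5% DMSO to 8-point half-log series topping at 100 uM, in duplicate. mRNA measured by Fluidigm TaqMan qRT-PCR, normalized to ACTB, GAPDH and POLR2A.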

[13] = read-out: X-box binding protein 1 (XBP1), XBP1 (gene 7494); assay: LTEA_HepaRG_XBP1: Life Technologies and Expression Analysis (LTEA) Assay for X-box binding protein 1 (XBP1) using HepaRG (AID 2283540); conditions: mRNA level, 48 h; actives raise or lower the signal
Procedure, shortened: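 Differentiated human HepaRG cells in serum-free induction medium exposed 48 h in duplicate to eight half-log concentrations up to 100 uM in 0.5% DMSO. XBP1 mRNA measured by Fluidigm TaqMan qRT-PCR, normalized to ACTB, GAPDH, POLR2A; bidirectional fitting against DMSO.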

[14] = LTEA_HepaRG_LDH_cytotoxicity: Cytotoxicity Assessment in the Life Technologies and Expression Analysis (LTEA) Assay (AID 2283563; active means hit-call score of the fitted dose curve at least 0.9, where 1 is the maximum;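 on AC50: LDH activity released into spent culture medium as a marker of cell death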)
Procedure, shortened: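 Differentiated HepaRG cells in serum-free induction medium, exposed 48 h in duplicate to 8 half-log concentrations up to 100 uM in 0.5% DMSO. Cytotoxicity from LDH measured in spent medium, fit relative to DMSO.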

[15] = ATG_XTT_Cytotoxicity: Cytotoxicity Assessment in the Attagene TRANS-FACTORIAL HepG2 Assay (AID 2283584; active means hit-call score of the fitted dose curve at least 0.9, where 1 is the maximum)
Procedure, shortened: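 HepG2 cells transiently transfected with GAL4-UAS multiple reporter units, dosed 24 h; cytotoxicity read by XTT as loss of signal versus DMSO baseline.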

[16] = TOX21_p53_BLA_p2_viability: Viability Assessment in the Tox21 HCT-116 p53 Agonism Beta-lactamase Assay, Phase 2 (AID 2283591; active means hit-call score of the fitted dose curve at least 0.9, where 1 is the maximum;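 further: compound exposure lasted 16 h at 37 °C; actives lower the ATP signal meaning cytotoxicity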)
Procedure, shortened: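 Cytotoxicity readout: CellTiter-Glo ATP luminescence, 30 min at room temperature, after the beta-lactamase read. Cells were HCT116 exposed 16 h at 37C to compounds pin-transferred at 217-fold dilution from DMSO stocks.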

[17] = read-out: Signal transducer and activator of transcription 3 (Homo sapiens) (UniProt P40763); assay: LTEA_HepaRG_STAT3: Life Technologies and Expression Analysis (LTEA) Assay for Signal transducer and activator of transcription (STAT3) using HepaRG (AID 2283529); conditions: mRNA level, 48 h; actives raise or lower the signal
Procedure, shortened: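 Read-out is STAT3 mRNA level by qRT-PCR, normalized to three housekeeping genes, in human HepaRG liver cells treated for 48 h. Concentrations ran from 100 uM downward in half-log steps; curves were fitted for gain or loss relative to 0.5% DMSO.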

Sequence of Cellular tumor antigen p53 (Homo sapiens) (P04637 whole entry, looked up): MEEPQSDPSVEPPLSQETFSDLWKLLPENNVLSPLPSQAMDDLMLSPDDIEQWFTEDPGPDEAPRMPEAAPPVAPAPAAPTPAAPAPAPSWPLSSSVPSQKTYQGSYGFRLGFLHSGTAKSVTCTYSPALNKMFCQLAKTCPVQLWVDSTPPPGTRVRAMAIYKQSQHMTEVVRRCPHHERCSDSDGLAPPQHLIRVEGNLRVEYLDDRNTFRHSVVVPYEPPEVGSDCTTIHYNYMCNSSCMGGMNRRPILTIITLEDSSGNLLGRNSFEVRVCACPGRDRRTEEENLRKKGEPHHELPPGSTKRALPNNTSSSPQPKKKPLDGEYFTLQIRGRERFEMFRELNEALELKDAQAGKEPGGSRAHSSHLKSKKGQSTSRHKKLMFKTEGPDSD
Sequence of Signal transducer and activator of transcription 3 (Homo sapiens) (P40763 whole entry, looked up): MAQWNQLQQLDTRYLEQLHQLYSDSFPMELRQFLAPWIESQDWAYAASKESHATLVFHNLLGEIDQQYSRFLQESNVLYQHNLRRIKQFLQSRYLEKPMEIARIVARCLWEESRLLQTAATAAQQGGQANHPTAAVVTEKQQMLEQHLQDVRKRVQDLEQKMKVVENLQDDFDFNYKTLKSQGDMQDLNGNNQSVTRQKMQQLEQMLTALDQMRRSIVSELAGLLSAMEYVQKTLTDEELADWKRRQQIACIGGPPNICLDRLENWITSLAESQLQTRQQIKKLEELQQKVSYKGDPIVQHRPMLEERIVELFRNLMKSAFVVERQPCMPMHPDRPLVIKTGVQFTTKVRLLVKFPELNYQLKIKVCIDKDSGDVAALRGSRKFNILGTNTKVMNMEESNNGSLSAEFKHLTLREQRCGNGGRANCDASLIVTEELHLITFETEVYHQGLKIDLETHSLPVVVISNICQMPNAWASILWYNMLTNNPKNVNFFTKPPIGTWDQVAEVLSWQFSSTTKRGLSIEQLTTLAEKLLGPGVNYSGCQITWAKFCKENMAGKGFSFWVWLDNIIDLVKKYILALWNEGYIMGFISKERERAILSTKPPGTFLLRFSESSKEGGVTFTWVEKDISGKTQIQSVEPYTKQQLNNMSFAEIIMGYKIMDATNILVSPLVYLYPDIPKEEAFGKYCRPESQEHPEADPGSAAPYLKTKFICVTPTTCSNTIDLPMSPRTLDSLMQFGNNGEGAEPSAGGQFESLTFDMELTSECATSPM
Sequence of Nuclear factor erythroid 2-related factor 2 (Homo sapiens) (Q16236 whole entry, looked up): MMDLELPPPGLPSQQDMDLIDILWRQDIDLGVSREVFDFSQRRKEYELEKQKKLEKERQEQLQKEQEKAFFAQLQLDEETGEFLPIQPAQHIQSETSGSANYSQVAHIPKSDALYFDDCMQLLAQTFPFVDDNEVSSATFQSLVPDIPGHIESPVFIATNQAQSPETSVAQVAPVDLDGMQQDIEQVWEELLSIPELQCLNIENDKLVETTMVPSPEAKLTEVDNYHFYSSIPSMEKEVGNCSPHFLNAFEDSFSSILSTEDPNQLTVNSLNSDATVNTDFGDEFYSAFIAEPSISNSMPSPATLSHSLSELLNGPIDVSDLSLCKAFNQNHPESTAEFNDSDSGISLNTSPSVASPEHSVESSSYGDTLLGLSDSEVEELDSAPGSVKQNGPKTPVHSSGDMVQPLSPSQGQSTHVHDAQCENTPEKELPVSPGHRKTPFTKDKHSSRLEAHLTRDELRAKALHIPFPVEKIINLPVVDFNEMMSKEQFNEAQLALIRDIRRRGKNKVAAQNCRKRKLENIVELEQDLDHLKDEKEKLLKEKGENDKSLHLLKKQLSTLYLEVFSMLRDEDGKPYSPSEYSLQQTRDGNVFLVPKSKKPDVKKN

CS(=O)(=O)NC(=O)c1cc(Oc2ccc(C(F)(F)F)cc2Cl)ccc1[N+](=O)[O-]
outcome [1]: inactive
outcome [2]: inactive
outcome [3]: inactive
outcome [4]: inactive
outcome [5]: inactive
outcome [6]: inactive
outcome [7]: inactive
outcome (TIMP1, TIMP1 (gene 7076)): inactive
outcome [8]: inactive
outcome [9]: inactive
outcome [10]: inactive
AC50 [11]: 3.32 µM (active)
outcome [12]: inactive
outcome [13]: inactive
outcome [14]: inactive
outcome [15]: inactive
outcome [16]: inactive

N#CC(Br)Br
outcome [1]: inactive
outcome [2]: inactive
outcome [3]: inactive
outcome [17]: inactive
outcome [4]: inactive
outcome [6]: inactive
outcome [7]: inactive
outcome (TIMP1, TIMP1 (gene 7076)): inactive
outcome [8]: inactive
outcome [9]: inactive
outcome [11]: inactive
outcome [12]: inactive
outcome [13]: inactive
outcome [14]: inactive

C[C@]12C=CC3=C4CCC(=O)C=C4CC[C@H]3[C@@H]1CC[C@@H]2O
outcome [1]: inactive
outcome [2]: inactive
outcome [3]: inactive
outcome [17]: inactive
AC50 [4]: 9.92 µM (active)
AC50 [5]: 81.8 µM (active)
outcome [6]: inactive
outcome [7]: inactive
outcome (TIMP1, TIMP1 (gene 7076)): inactive
outcome [8]: inactive
AC50 [9]: 15.7 µM (active)
AC50 [11]: 1.01 µM (active)
outcome [12]: inactive
AC50 [13]: 72.4 µM (active)
outcome [14]: inactive
outcome [15]: inactive

CCCCCOC(=O)c1ccccc1C(=O)OCCCCC
outcome [1]: inactive
outcome [2]: inactive
outcome [3]: inactive
outcome [4]: inactive
outcome [5]: inactive
outcome [6]: inactive
outcome [7]: inactive
outcome (TIMP1, TIMP1 (gene 7076)): inactive
outcome [8]: inactive
outcome [9]: inactive
outcome [10]: inactive
outcome [11]: inactive
outcome [12]: inactive
outcome [13]: inactive
outcome [14]: inactive
outcome [15]: inactive
outcome [16]: inactive

c1ccc(C2CO2)cc1 (stereo not given)
outcome [1]: inactive
outcome [2]: inactive
outcome [3]: inactive
outcome [17]: inactive
outcome [4]: inactive
outcome [5]: inactive
outcome [6]: inactive
outcome [7]: inactive
outcome [8]: inactive
outcome [9]: inactive
outcome [10]: inactive
outcome [11]: inactive
outcome [12]: inactive
outcome [13]: inactive
outcome [14]: inactive
outcome [16]: inactive

Clc1ccccc1Cl
outcome [1]: inactive
outcome [2]: inactive
outcome [3]: inactive
outcome [17]: inactive
outcome [4]: inactive
outcome [5]: inactive
outcome [6]: inactive
outcome [7]: inactive
outcome (TIMP1, TIMP1 (gene 7076)): inactive
outcome [8]: inactive
outcome [9]: inactive
outcome [11]: inactive
outcome [12]: inactive
outcome [13]: inactive
outcome [14]: inactive
outcome [15]: inactive

ClCCOCCCl
outcome [1]: inactive
outcome [2]: inactive
outcome [3]: inactive
outcome [4]: inactive
outcome [5]: inactive
outcome [6]: inactive
outcome [7]: inactive
outcome (TIMP1, TIMP1 (gene 7076)): inactive
outcome [8]: inactive
outcome [9]: inactive
outcome [10]: inactive
outcome [11]: inactive
outcome [12]: inactive
outcome [13]: inactive
outcome [14]: inactive
outcome [15]: inactive
outcome [16]: inactive

Clc1ccc(C(c2ccc(Cl)cc2)C(Cl)(Cl)Cl)cc1
outcome [1]: inactive
outcome [2]: inactive
AC50 [3]: 17 µM (active)
outcome [4]: inactive
outcome [5]: inactive
outcome [6]: inactive
outcome [7]: inactive
outcome (TIMP1, TIMP1 (gene 7076)): inactive
outcome [8]: inactive
AC50 [9]: 68.1 µM (active)
outcome [10]: inactive
AC50 [11]: 2.03 µM (active)
outcome [12]: inactive
outcome [13]: inactive
AC50 [14]: 72.3 µM (active)
outcome [15]: inactive
AC50 [16]: 46.1 µM (active) and 46.4 µM (active) and 23 µM (active)
